Screening data as filed in PubChem.
hcGAS inh – human cGAS inhibition; Q8N884; recombinant h-cGAS, ATP depletion, Kinase-Glo luminescence; inhibition, % at 12.5 µM; hit rate 0.081% among 290,000; AID 1259398;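 also: 0% = vehicle reaction and 100% = reaction without DNA for no activity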
mcGAS lum – blocks mouse cGAS activity. recombinant cGAS, Kinase-Glo ATP depletion luminescence. hit rate 0.15% among 160,000. Q8C6L5. inhibition, % at 12.5 µM. AID 1259399;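 also: 0% = negative control wells and 100% = reference inhibitor with no enzyme activity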
Target sequence (Q8C6L5 whole entry, looked up): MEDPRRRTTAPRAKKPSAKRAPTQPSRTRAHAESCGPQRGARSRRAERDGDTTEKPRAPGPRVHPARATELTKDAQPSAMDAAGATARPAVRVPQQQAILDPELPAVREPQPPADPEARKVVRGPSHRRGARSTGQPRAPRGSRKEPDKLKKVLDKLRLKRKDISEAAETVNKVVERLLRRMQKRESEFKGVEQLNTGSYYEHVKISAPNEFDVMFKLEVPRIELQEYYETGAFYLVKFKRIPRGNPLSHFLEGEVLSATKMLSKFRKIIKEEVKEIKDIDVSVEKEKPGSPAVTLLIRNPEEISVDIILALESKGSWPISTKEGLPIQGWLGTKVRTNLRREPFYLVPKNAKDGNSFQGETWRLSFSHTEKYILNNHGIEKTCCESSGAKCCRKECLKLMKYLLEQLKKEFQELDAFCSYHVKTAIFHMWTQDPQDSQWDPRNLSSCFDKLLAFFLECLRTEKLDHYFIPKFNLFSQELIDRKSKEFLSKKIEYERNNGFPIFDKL
NPYLR7 agonist – mosquito NPYLR7 agonism | HEK293T NPYLR7/Galpha15, GCaMP6s calcium fluorescence | AID 1259423 | activation, % at 10 µM | hit rate 0.15% among 270,000; in the data active = activation above about 40%;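 also: 0% = vehicle and 100% = reference agonist at the receptor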
* marks the source's active call; other numbers are inactive results; nt = no result shown; ! = not active in a repeat. A selection: hits, their analogues and other compounds. The true share with any hit is near 0.28%. Rule as the data show it, unless noted: active = inhibition above about 40%; inactive = the rest.

SMILES | hcGAS inh | mcGAS lum | NPYLR7 agonist
CCc1nc2n(n1)C(=O)C(C(c1cccc(OC)c1)N1CCOCC1)S2 (configuration not stated) | -7 | -8 | -4
OCCN(CCO)c1nc(N2CCCCC2)c2nc(N(CCO)CCO)nc(N3CCCCC3)c2n1 | 1 | -3 | 75*!
O=C(CSc1nnc2ccccn12)Nc1ccc([N+](=O)[O-])cc1Cl | -5 | nt | -4
CCCC[n+]1c(C)cc(C=C2Sc3ccccc3N2CC)cc1C | 2 | nt | 258*
CCn1nc(C(=O)N2CCCCCC2)c2c1CCC(NCCc1nc(-c3ccccc3)cs1)C2 (configuration not stated) | -15 | -7 | 23
CNC(=O)CSc1cn(CC(=O)N2CCCCCC2)c2ccccc12 | 3 | -3 | -7
Cc1cccc(C2=N/C(=C\c3cc4c(cc3Cl)OCO4)C(=O)O2)c1 | -1 | -6 | 13
CC(C(=O)O)n1c(O)c(C=C2C=Nc3ccccc32)sc1=S (configuration not stated) | 1 | -5 | 75*
CNC(=O)[C@@]1(OCc2cccc(F)c2)CC(OCc2ccc(C(F)(F)F)cc2)[C@H](O)[C@H](O)C1 (some centres not stated) | -3 | -2 | 2
Cc1cc(C=C2Sc3ccccc3N2C)cc(C)[n+]1-c1ccccc1 | -3 | nt | 76*
C=CCC1=CC(=Cc2c(N)n3nc(Cc4cccs4)sc3nc2=O)C=C(OC)C1=O | 2 | nt | 95*
CN1C=CC(=C/C=C2/C=Nc3ccccc32)C=C1 | 1 | -2 | 54*
CCOC(=O)N1CCC(NS(=O)(=O)CCCOc2ccc(F)cc2)CC1 | -7 | -9 | 7
C=CCNC(=O)c1ccccc1N1CCC(NC(=O)COC)CC1 | -7 | 54* | -1
CCOc1ccccc1CCNC(=O)c1cc2n(n1)CCN(C)C2 | -2 | nt | 9
O=C(CC(c1cccc([N+](=O)[O-])c1)c1c[nH]c2ccccc12)NC1CC1 (configuration not stated) | -6 | -5 | 41*
CCN1CCc2c(sc(NC(C)=O)c2-c2nc3ccccc3s2)C1 | 73* | 94* | 5
N#CC(=Cc1ccccc1I)c1ccccn1 | -4 | -4 | -1
CCCc1nn2c(N)c(C=C3C=CC(=O)C=C3)c(=O)nc2s1 | 13 | nt | -4
COCCNC(=O)N1CCc2nc(N3CCN(C)CC3)sc2C1 | 58* | -2 | nt
Cc1csc(C(C#N)C(=O)c2cn(CC(=O)C(C)(C)C)nn2)n1 (configuration not stated) | 45* | -7 | -1
Cc1ccc(C)c(Cn2c(=O)c3c(nc4n(C)c(C)c(C)n34)n(C)c2=O)c1 | -8 | nt | 2
Cc1c(Cl)cc(C(C)C)c(O)c1CN1C(=O)c2ccccc2C1=O | -6 | nt | -11
COc1cccc2c1C(=O)c1c(O)c3c(c(O)c1C2=O)C[C@@](O)(C(=O)CO)C[C@@H]3O[C@H]1C[C@H](N)[C@H](O)[C@H](C)O1 | 58* | nt | -13
CSc1nc(=O)n(CCO)c2c1CCCC2 | -8 | -8 | -11
SMILES | hcGAS inh | mcGAS lum | NPYLR7 agonist
Cc1cnc(C(=O)OCC(=O)C(C#N)c2nc(C)cs2)cn1 (configuration not stated) | -7 | nt | 1
O=C(CCl)N1CCN(c2ccc(O)cc2)CC1 | 4 | 11 | -8
S=c1[nH]nc(-c2cc(-c3cccs3)nc3ccccc23)o1 | 77* | nt | -1
CCCCCCCCCCCCOS(=O)(=O)O | -3 | nt | -21
COc1ccc(C(C)NS(=O)(=O)c2ccc(Cl)cc2C(F)(F)F)cc1F (configuration not stated) | 2 | nt | 107*
CCn1nc(-c2cc(Br)cs2)nc2c(=O)n(C)c(=O)nc1-2 | 22 | 60* | 5
N[C@@H](Cc1ccc(O)cc1)C(=O)N1CCc2[nH]nc(-c3ccccc3F)c2C1 | -4 | -13 | 2
COc1cccc2c1OCC(c1n[nH]c(CCc3ccccc3)n1)C2 (configuration not stated) | -4 | -10 | 18
COc1cc(C2Nc3ccccc3-c3nnc(SC)nc3O2)cc(Br)c1OC (configuration not stated) | -9 | -3 | -1
Nc1c(NC(=O)N2CCN(C3CCCC3)CC2)c(-c2ccc(Cl)cc2)nn1-c1ccccc1 | 164* | nt | 5
Cc1ccc(C(CCN2CCCC2)Oc2ccc(C(=O)NCCc3cnc[nH]3)cc2)o1 (configuration not stated) | 1 | -5 | 2
O=C(O)C1=CC(=C(c2ccc(O)c(C(=O)O)c2)c2ccc(O)c(C(=O)O)c2)C=CC1=O | 80* | 106* | -3
COc1ccc(/C=C2\Oc3cc(OCC(N)=O)ccc3C2=O)cc1 | -1 | nt | 3
CCN1CCc2c(sc(NC(=O)CS(=O)(=O)c3ccccc3)c2-c2nc3ccccc3s2)C1 | -9 | -8 | 22
COc1ccc2nc(C=Cc3cc(Br)c(O)c(OC)c3)sc2c1 | -6 | nt | 81*
c1cc(CNc2ncnc3ccsc23)cc(CN2CCCC2)c1 | -3 | nt | 0
CC1C(=O)N(c2ccc(F)cc2F)CCN1C(=O)c1cccc(Br)c1 (configuration not stated) | -3 | -5 | -2
Cc1[nH]c2ccc(C(=O)NNC(=O)c3ccco3)cc2c1C | -9 | -5 | 12
O=C1c2ccccc2C(=O)c2c1ccc(O)c2O | -74 | nt | -16
N#CC(C#N)=Cc1cn(-c2ccccc2)nc1-c1cc2ccccc2o1 | 0 | nt | -9
